The values below come from PubChem BioAssay (Tox21).

Inconclusive results are not listed. Activity calls are given as the source filed them. Calls follow the shape of the dose curve; as a rule, active = well fitted activation curve with a large enough effect in the repeat runs; inconclusive = weak or mixed curves; inactive = flat fitted curve, though single readings scatter.
% is scaled to controls: 0 for no effect and ±100 for the full control effect; potency is read from the fitted curve at half-maximal effect.

One assay can be described thus: A CellTox Green Cytotoxicity Assay to monitor cytotoxicity in HepG2 cells - 24 hour (AID 1224878). Also: nearly all actives have a fitted effect of over 45% in size. The conditions noted are these: CellTox Green fluorescence; series mostly up to 76.8 µM; cytotoxicity: at the top concentration. Summed up: (§1)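 Nonlytic assay: viable cells exclude the dye, so fluorescence scales with cell death. HepG2 at 600 cells/well, compounds added after 5 h, signal read across 40 h.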
On to `CCC(=O)CC(C)CC` (configuration not stated), for which the cytotoxicity is 8.2% [at 0.29 µM] (inactive).

Consider `C=C/C=C/C=C/CCCCC`, for which the cytotoxicity was -3.54% [at 15.8 µM] (inactive).

With `Oc1c(Br)cc(Br)c2cccnc12`, the “cytotoxicity” value is 5.95% [at 35.3 µM] (inactive).

For `CCCCCCCC/C=C\CCCCCCCC(=O)NCc1ccc(O)c(OC)c1`, the “cytotoxicity” value was -0.58% [at 35.3 µM] (inactive).

As to `CCCOc1sc(C(=O)N2CCC(c3cc(CN)ccc3F)CC2)c(C)c1Br`, the Potency was 20 µM (active).

Regarding `O=S(O)O`, the cytotoxicity was -9.86% [at 15.8 µM] (inactive).

With `NCCCCCCNCCCCCCN`, the “cytotoxicity” value is -0.5% (inactive).

Consider `C=CC/C=C/C/C=C/C/C=C/C`, for which the “cytotoxicity” value was -3.17% (inactive).

For the compound `C=CCCCCCCC=C`, the “cytotoxicity” value is 1.78% (inactive).

For the compound `CCCCN(C)C`, the “cytotoxicity” value is 2.69% (inactive).

As for `CC(NCCC(c1ccccc1)c1ccccc1)c1ccccc1` (configuration not stated), the Potency is 16.9 µM (active).

Consider `CCCCCCCCCCCCCCCC`, for which the “cytotoxicity” value was -3% (inactive).

For `CCc1cccc(CC)c1NC(=O)C(=O)O`, the “cytotoxicity” value is 11.6% (inactive).

With `O=C1OC(OC(=O)c2cccnc2Nc2cccc(C(F)(F)F)c2)c2ccccc21` (configuration not stated), the “cytotoxicity” value is -2.82% [at 35.3 µM] (inactive).

`CN1[C@@H]2CC[C@H]1CC(OC(=O)C(CO)c1ccccc1)C2` (some centres not stated): the Potency entry is “inactive”.

In the case of `CC(COC(=O)c1ccccc1)OC(=O)c1ccccc1` (configuration not stated), the “cytotoxicity” value is -2.49% (inactive).

In the case of `CCOC(=O)CN`, the “cytotoxicity” value is -0.317% (inactive).

With `COC(=O)CC(C)CCC=C(C)C` (configuration not stated), the “cytotoxicity” value was 5.73% (inactive).

As for `CCCCCCCC(=O)OCC`, the “cytotoxicity” value is 2.92% (inactive).

As for `CCOC(/C=C(\C)CCC=C(C)C)OCC`, the “cytotoxicity” value is -8.44% (inactive).

Regarding `CCC1CCCCC1`, the “cytotoxicity” value is -16.4% (inactive).

With `CCCCCCCCCCCCCCNCCO`, the Potency was 7.56 µM (active).

For `O=C1c2c(O)ccc(O)c2C(=O)c2c(NCCNCCO)ccc(NCCNCCO)c21`, the “cytotoxicity” value was -63.6% [at 35.3 µM] (inactive).

For `Cc1c(-c2ccc(O)cc2)n(Cc2ccc(OCCN3CCCCCC3)cc2)c2ccc(O)cc12`, the Potency is 19 µM (active).

Turning to `C=CC(C)(CCC=C(C)C)OC(=O)/C=C/c1ccccc1` (configuration not stated), the Potency was 38.9 µM (active).

In the case of `COc1nccnc1CC(C)C`, the “cytotoxicity” value is 1.2% (inactive).

Consider `CCCCC(CC)COC(=O)c1ccc(O)cc1` (configuration not stated), for which the Potency is 34.7 µM (active).

For `Cc1c(C(=O)O)cccc1[N+](=O)[O-]`, the “cytotoxicity” value was -4.13% (inactive).

For the compound `Clc1ccccc1CN1CCc2sccc2C1`, the “cytotoxicity” value is -1.75% [at 35.3 µM] (inactive).

Take `Clc1ccc(C(c2ccccc2Cl)C(Cl)Cl)cc1` (configuration not stated): the “cytotoxicity” value was 3.92% [at 35.3 µM] (inactive).

As to `CCC(C)c1ccccc1` (configuration not stated), the “cytotoxicity” value was -7.89% (inactive).

Consider `CCCCCCCOC(=O)c1ccccc1C(=O)OCCCCCCC`, for which the “cytotoxicity” value was -5.21% (inactive).

As for `COCC(=O)O[C@]1(CCN(C)CCCc2nc3ccccc3[nH]2)CCc2cc(F)ccc2[C@@H]1C(C)C`, the Potency was 13.4 µM (active).

On to `O[C@@H](c1cc(C(F)(F)F)nc2c(C(F)(F)F)cccc12)[C@H]1CCCCN1`, for which the Potency is 21.3 µM (active).

Take `CC(C)=C1CC[C@@H](C)CC1=O`: the “cytotoxicity” value is 4.78% (inactive).

Take `SCCCCCCCCS`: the Potency was 19.5 µM (active).

A short description of a further assay: A CellTox Green Cytotoxicity Assay to monitor cytotoxicity in HepG2 cells - 40 hour (AID 1224879). Also: nearly all actives have a fitted effect of over 40% in size. The conditions noted are these: CellTox Green fluorescence; series mostly up to 76.8 µM; cytotoxicity increase: at the top concentration. Summed up: as §1
As to `CCC(=O)CC(C)CC` (configuration not stated), the cytotoxicity increase was 5.43% [at 0.29 µM] (inactive).

Turning to `C=C/C=C/C=C/CCCCC`, the cytotoxicity increase was -4.48% [at 15.8 µM] (inactive).

As to `Oc1c(Br)cc(Br)c2cccnc12`, the “cytotoxicity increase” value is 19.6% [at 35.3 µM] (inactive).

Regarding `CCCCCCCC/C=C\CCCCCCCC(=O)NCc1ccc(O)c(OC)c1`, the “cytotoxicity increase” value was 1.98% [at 35.3 µM] (inactive).

With `CCCOc1sc(C(=O)N2CCC(c3cc(CN)ccc3F)CC2)c(C)c1Br`, the Potency was 15.9 µM (active).

`O=S(O)O`: the cytotoxicity increase was -12.9% [at 15.8 µM] (inactive).

In the case of `NCCCCCCNCCCCCCN`, the “cytotoxicity increase” value is 1.71% (inactive).

As for `C=CC/C=C/C/C=C/C/C=C/C`, the “cytotoxicity increase” value is -8.26% (inactive).

Consider `C=CCCCCCCC=C`, for which the “cytotoxicity increase” value is 0.479% (inactive).

As to `CCCCN(C)C`, the “cytotoxicity increase” value was 1.4% (inactive).

Consider `CC(NCCC(c1ccccc1)c1ccccc1)c1ccccc1` (configuration not stated), for which the Potency was 15.1 µM (active).

`CCCCCCCCCCCCCCCC`: the “cytotoxicity increase” value was -2.86% (inactive).

Regarding `CCc1cccc(CC)c1NC(=O)C(=O)O`, the “cytotoxicity increase” value was 7.74% (inactive).

As to `O=C1OC(OC(=O)c2cccnc2Nc2cccc(C(F)(F)F)c2)c2ccccc21` (configuration not stated), the “cytotoxicity increase” value is 7.96% [at 35.3 µM] (inactive).

As for `CN1[C@@H]2CC[C@H]1CC(OC(=O)C(CO)c1ccccc1)C2` (some centres not stated), the Potency entry was “inactive”.

Turning to `CC(COC(=O)c1ccccc1)OC(=O)c1ccccc1` (configuration not stated), the “cytotoxicity increase” value is -1.94% (inactive).

As to `CCOC(=O)CN`, the “cytotoxicity increase” value is -1.89% (inactive).

Regarding `COC(=O)CC(C)CCC=C(C)C` (configuration not stated), the “cytotoxicity increase” value was 17.5% (inactive).

Take `CCCCCCCC(=O)OCC`: the “cytotoxicity increase” value was 5.53% (inactive).

Take `CCOC(/C=C(\C)CCC=C(C)C)OCC`: the “cytotoxicity increase” value is -9.02% (inactive).

For `CCC1CCCCC1`, the “cytotoxicity increase” value was -16% (inactive).

In the case of `CCCCCCCCCCCCCCNCCO`, the Potency was 7.56 µM (active).

Turning to `O=C1c2c(O)ccc(O)c2C(=O)c2c(NCCNCCO)ccc(NCCNCCO)c21`, the “cytotoxicity increase” value was -68.8% [at 35.3 µM] (inactive).

Take `Cc1c(-c2ccc(O)cc2)n(Cc2ccc(OCCN3CCCCCC3)cc2)c2ccc(O)cc12`: the Potency was 8.49 µM (active).

On to `C=CC(C)(CCC=C(C)C)OC(=O)/C=C/c1ccccc1` (configuration not stated), for which the Potency was 43.6 µM (active).

`COc1nccnc1CC(C)C`: the “cytotoxicity increase” value was 0.55% (inactive).

On to `CCCCC(CC)COC(=O)c1ccc(O)cc1` (configuration not stated), for which the Potency is 34.7 µM (active).

Turning to `Cc1c(C(=O)O)cccc1[N+](=O)[O-]`, the “cytotoxicity increase” value was -2.25% (inactive).

Turning to `Clc1ccccc1CN1CCc2sccc2C1`, the “cytotoxicity increase” value is -2.72% [at 35.3 µM] (inactive).

Regarding `Clc1ccc(C(c2ccccc2Cl)C(Cl)Cl)cc1` (configuration not stated), the “cytotoxicity increase” value was 4.65% [at 35.3 µM] (inactive).

In the case of `CCC(C)c1ccccc1` (configuration not stated), the “cytotoxicity increase” value was -10.9% (inactive).

Turning to `CCCCCCCOC(=O)c1ccccc1C(=O)OCCCCCCC`, the “cytotoxicity increase” value was -10.7% (inactive).

For the compound `COCC(=O)O[C@]1(CCN(C)CCCc2nc3ccccc3[nH]2)CCc2cc(F)ccc2[C@@H]1C(C)C`, the Potency was 10.7 µM (active).

Turning to `O[C@@H](c1cc(C(F)(F)F)nc2c(C(F)(F)F)cccc12)[C@H]1CCCCN1`, the Potency is 15.1 µM (active).

Consider `CC(C)=C1CC[C@@H](C)CC1=O`, for which the “cytotoxicity increase” value is 7.42% (inactive).

For the compound `SCCCCCCCCS`, the Potency was 19.5 µM (active).
